Test in all cases: DAPPL (digital affinity profiling via proximity ligation, sequencing); 10 mM Tris-HCl pH 7.5, 50 mM NaCl, 1 mM DTT, 4% glycerol, room temperature, 30 min; GST-TFs on glutathione beads, 16-mer random dsDNA library, 0.1% formaldehyde crosslink after washing; high values mean tight binding
Common to all, as to conditions: protein: recombinant; tags: N-terminal GST; dsDNA, one strand shown

For one assay, the target named is T1, FLI1 (Homo sapiens, UniProt Q01543 1-452).
T1 sequence: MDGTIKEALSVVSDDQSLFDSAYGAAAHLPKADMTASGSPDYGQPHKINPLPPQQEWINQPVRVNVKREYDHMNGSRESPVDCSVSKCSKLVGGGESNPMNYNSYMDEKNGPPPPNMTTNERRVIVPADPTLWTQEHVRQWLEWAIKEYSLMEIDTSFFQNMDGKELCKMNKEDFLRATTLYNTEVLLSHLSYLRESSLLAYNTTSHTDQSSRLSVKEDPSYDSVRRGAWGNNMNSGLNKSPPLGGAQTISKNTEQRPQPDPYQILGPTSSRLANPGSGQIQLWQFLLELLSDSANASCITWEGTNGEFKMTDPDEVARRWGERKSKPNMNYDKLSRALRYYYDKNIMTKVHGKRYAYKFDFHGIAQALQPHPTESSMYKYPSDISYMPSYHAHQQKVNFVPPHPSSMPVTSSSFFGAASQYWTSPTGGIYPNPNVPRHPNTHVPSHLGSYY
The essentials: (§1)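 Binding signal is defined as a hexamer's read frequency for one factor over its frequency for the tag-only sample. To obtain reads, GST-fused human transcription factors were expressed in yeast, captured on glutathione beads, barcoded with DNA and pooled with that sample. Pools met 200 nmole of a 16-mer random double-stranded DNA library in Tris/NaCl/DTT/glycerol buffer for 30 min at room temperature before washing, 0.1% formaldehyde crosslinking, proximity ligation (BsaI/T4 ligase, 1 h, 37 °C), PCR and Illumina NextSeq500 sequencing.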

The target of the next assay is T2, ELK1 (Homo sapiens, UniProt P19419 1-428).
T2 sequence: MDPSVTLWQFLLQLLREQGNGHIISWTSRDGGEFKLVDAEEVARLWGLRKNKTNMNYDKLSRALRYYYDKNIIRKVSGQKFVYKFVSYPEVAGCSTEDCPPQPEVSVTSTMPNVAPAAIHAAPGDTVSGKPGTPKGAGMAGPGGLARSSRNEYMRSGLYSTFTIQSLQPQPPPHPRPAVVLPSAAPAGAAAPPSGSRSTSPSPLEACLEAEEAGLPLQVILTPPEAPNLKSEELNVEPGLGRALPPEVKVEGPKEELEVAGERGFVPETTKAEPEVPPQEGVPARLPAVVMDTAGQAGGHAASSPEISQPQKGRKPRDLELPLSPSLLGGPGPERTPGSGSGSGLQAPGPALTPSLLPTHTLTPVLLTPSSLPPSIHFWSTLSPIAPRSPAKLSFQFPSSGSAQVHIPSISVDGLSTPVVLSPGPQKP
The essentials: as §1

The target of another assay is T3, GABPA (Homo sapiens, UniProt Q06546 1-454).
T3 sequence: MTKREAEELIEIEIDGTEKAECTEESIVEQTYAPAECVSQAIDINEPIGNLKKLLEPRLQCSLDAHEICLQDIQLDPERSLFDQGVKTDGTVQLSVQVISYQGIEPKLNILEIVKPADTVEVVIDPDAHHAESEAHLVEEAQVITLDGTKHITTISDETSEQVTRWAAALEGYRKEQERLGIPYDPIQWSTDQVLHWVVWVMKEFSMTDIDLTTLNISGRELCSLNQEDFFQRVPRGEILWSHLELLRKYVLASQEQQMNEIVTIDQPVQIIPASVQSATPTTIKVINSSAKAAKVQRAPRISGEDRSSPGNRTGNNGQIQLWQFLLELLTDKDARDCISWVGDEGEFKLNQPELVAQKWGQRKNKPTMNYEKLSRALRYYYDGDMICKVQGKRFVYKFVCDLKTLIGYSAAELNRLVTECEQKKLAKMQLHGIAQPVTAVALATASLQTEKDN
The procedure, abridged:
as §1

The target of another assay is T4, ERG (Homo sapiens, UniProt P11308 1-479).
T4 sequence: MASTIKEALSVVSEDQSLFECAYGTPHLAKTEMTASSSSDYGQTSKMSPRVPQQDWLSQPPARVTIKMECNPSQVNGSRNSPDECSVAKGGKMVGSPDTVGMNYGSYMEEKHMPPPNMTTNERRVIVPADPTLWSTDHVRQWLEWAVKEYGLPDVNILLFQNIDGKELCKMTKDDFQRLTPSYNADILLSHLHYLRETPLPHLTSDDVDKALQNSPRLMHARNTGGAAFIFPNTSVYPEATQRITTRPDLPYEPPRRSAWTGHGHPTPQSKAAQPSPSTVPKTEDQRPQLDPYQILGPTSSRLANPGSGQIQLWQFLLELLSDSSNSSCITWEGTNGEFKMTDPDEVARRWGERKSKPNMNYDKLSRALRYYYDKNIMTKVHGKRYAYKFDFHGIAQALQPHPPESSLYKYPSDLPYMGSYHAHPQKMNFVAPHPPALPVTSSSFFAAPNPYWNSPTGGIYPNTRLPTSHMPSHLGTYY
The procedure, abridged: as §1

A further assay addresses ELF1 (Homo sapiens, UniProt P32519 1-619). The essentials: as §1
Another assay addresses T5, EHF (Homo sapiens, UniProt Q9NZC4 1-300).
T5 sequence: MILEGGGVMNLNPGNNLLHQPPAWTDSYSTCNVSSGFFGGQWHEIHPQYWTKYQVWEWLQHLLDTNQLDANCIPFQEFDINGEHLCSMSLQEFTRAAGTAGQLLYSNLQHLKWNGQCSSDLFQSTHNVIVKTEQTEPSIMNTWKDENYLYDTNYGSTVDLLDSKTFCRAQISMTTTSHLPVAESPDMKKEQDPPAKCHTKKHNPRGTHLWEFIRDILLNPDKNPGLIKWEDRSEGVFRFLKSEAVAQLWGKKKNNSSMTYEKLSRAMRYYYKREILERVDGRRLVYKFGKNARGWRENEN
The procedure, abridged:
as §1

The target of a further assay is SPI1 (Homo sapiens, UniProt P17947 1-270). The essentials: as §1
A further assay concerns the target SPIB (Homo sapiens, UniProt Q01892 1-262). The procedure, abridged:
as §1

A further assay deals with T6, ELK3 (Homo sapiens, UniProt P41970 1-407).
T6 sequence: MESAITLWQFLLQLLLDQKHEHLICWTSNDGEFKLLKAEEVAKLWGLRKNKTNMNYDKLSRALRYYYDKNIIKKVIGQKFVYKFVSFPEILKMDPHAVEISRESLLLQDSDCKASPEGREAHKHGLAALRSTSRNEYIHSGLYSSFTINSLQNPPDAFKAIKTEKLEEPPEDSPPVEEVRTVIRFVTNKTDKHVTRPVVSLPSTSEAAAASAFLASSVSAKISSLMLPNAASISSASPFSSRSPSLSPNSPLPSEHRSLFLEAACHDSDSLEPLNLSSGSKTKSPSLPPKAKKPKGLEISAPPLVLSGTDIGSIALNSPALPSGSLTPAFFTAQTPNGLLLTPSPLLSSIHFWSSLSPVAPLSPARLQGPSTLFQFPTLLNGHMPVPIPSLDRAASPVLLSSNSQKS
The procedure, abridged:
as §1

A further assay deals with T7, FEV (Homo sapiens, UniProt Q99581 1-238).
T7 sequence: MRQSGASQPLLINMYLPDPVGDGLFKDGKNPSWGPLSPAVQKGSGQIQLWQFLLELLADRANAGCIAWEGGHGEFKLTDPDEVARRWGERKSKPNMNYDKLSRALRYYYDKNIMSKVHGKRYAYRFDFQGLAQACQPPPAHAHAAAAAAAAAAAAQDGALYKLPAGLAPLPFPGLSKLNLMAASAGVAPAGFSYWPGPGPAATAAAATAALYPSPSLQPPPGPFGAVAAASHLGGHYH
The procedure, abridged: as §1

The target of the next assay is ETV5 (Homo sapiens, UniProt P41161 1-510). The procedure, abridged:
as §1

For a further assay, the target named is T8, SPIC (Homo sapiens, UniProt Q8N5J4 1-248).
T8 sequence: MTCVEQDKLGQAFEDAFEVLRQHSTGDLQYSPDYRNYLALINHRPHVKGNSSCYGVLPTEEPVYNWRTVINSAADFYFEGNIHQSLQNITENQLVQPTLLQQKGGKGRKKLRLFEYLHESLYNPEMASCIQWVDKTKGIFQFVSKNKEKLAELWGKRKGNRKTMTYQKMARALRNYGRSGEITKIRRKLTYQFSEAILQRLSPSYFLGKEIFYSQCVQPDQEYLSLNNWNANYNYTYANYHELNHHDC
The procedure, abridged: as §1

The next assay addresses ELF4 (Homo sapiens, UniProt Q99607 1-663). The essentials: as §1
Another assay deals with T9, ELK4 (Homo sapiens, UniProt P28324-2 1-405).
T9 sequence: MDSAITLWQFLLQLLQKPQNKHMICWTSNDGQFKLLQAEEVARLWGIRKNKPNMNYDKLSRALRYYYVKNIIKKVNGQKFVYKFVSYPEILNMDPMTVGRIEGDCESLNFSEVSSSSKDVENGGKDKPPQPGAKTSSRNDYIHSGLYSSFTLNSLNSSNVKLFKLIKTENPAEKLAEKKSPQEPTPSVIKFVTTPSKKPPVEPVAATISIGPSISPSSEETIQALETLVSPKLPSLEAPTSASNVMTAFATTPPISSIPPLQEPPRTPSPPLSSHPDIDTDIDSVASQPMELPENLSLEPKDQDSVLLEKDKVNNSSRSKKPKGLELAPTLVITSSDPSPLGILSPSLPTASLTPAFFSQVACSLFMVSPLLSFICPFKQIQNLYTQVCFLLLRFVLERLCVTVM
The procedure, abridged:
as §1

A further assay deals with T10, ETV2 (Homo sapiens, UniProt O00321 1-342).
T10 sequence: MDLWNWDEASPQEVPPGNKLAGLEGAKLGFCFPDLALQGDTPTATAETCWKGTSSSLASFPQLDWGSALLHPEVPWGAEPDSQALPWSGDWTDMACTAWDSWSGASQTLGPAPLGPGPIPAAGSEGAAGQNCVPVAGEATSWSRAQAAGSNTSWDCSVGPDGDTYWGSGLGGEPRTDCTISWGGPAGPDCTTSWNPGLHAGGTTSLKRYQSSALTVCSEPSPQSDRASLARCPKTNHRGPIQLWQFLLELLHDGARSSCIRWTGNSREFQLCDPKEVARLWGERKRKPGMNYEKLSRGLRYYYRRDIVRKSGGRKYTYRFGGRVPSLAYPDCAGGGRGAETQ
The procedure, abridged:
as §1

A further assay has as its target T11, ELF3 (Homo sapiens, UniProt P78545 1-371).
T11 sequence: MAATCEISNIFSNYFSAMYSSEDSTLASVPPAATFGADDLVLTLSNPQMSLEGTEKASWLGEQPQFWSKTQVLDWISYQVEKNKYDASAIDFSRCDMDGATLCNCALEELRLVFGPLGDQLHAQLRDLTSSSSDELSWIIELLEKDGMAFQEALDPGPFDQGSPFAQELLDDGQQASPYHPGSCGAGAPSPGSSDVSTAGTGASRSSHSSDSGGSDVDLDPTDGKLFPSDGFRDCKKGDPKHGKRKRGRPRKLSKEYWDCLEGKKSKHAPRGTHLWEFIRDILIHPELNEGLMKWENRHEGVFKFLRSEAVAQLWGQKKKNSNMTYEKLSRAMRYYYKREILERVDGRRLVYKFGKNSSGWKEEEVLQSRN
The procedure, abridged:
as §1

A further assay addresses ETV1 (Homo sapiens, UniProt P50549 1-477). The procedure, abridged: as §1

Sequence of ETV1 (P50549 whole entry): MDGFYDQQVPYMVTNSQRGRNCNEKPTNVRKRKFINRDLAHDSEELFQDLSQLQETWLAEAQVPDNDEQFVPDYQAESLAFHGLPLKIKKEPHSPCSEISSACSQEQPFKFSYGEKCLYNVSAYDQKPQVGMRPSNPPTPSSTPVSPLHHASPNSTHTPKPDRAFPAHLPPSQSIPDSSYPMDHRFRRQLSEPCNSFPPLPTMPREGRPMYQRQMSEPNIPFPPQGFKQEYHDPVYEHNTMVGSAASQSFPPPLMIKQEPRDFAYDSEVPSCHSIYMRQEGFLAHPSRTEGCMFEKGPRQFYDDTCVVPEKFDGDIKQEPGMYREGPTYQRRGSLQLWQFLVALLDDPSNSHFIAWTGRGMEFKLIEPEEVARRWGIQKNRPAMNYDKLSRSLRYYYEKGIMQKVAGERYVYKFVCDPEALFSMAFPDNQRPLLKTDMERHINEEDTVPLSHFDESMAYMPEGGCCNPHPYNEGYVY
Sequence of ELF1 (P32519 whole entry): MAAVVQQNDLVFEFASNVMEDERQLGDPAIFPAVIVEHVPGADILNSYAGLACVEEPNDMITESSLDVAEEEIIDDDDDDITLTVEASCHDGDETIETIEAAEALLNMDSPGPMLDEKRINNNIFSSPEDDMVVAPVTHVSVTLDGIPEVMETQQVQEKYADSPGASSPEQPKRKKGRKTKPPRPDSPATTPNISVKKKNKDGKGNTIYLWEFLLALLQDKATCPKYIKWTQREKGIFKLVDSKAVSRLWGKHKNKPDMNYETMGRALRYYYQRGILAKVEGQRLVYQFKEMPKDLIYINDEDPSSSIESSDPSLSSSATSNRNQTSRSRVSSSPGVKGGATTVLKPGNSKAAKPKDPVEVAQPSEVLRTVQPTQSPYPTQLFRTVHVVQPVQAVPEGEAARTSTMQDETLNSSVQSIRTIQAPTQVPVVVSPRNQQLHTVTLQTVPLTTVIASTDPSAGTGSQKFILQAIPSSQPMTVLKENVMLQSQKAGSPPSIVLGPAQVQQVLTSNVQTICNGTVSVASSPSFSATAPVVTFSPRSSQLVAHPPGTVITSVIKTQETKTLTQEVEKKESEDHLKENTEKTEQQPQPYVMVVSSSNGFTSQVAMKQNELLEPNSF
Sequence of ETV5 (P41161 whole entry): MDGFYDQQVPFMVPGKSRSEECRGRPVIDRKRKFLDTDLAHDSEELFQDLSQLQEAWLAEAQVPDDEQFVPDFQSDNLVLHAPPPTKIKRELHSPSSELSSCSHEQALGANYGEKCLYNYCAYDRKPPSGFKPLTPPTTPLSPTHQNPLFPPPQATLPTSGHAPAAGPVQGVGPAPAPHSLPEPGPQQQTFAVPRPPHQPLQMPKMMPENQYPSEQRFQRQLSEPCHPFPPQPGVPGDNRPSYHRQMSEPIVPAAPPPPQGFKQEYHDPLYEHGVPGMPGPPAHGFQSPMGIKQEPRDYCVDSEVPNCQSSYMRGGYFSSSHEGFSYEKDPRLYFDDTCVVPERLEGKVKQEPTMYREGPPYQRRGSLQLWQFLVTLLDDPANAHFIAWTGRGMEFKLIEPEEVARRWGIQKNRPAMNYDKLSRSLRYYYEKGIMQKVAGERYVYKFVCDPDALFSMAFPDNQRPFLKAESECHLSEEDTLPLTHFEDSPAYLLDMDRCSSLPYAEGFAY
Sequence of ELF4 (Q99607 whole entry): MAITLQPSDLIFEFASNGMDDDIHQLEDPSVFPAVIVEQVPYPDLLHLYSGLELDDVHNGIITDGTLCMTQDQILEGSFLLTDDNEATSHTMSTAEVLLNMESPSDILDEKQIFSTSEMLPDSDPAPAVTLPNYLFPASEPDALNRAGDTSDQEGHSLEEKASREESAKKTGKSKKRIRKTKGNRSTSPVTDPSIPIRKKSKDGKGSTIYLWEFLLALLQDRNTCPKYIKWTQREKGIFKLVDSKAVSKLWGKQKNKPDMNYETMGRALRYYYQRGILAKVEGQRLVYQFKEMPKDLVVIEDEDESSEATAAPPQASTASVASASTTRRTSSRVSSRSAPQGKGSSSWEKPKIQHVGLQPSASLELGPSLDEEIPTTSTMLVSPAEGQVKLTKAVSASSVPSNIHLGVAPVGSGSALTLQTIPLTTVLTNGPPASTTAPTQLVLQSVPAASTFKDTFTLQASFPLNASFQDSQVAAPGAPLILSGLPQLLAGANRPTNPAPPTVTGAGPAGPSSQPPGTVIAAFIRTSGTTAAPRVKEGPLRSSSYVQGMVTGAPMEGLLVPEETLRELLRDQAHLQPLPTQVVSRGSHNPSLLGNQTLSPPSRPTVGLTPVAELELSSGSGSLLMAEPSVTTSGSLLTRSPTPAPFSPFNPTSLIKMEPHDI
Sequence of SPIB (Q01892 whole entry): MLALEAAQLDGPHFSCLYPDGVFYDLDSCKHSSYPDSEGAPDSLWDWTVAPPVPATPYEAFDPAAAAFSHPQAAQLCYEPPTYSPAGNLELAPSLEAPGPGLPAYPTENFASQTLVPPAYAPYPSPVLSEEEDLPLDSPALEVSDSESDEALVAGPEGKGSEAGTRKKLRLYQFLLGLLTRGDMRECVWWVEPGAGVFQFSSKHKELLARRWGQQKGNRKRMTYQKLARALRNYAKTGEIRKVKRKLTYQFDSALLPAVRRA

As for CCAACG, the binding signal with FLI1 was 1.12 fold enrichment (6-mer frequency, TF over GST control); with ELK1, 1.15 fold enrichment (6-mer frequency, TF over GST control); in the assay with GABPA, 1.09 fold enrichment (6-mer frequency, TF over GST control); with ERG, 1.17 fold enrichment (6-mer frequency, TF over GST control); with ELF1 it was 1.2 fold enrichment (6-mer frequency, TF over GST control); in the assay with EHF, 1.11 fold enrichment (6-mer frequency, TF over GST control). The binding signal was 1.15 fold enrichment (6-mer frequency, TF over GST control) in the assay with SPI1; 1.07 fold enrichment (6-mer frequency, TF over GST control) with SPIB; 1 fold enrichment (6-mer frequency, TF over GST control) with ELK3; 1.14 fold enrichment (6-mer frequency, TF over GST control) in the assay with FEV; 1.06 fold enrichment (6-mer frequency, TF over GST control) with ETV5; 1.11 fold enrichment (6-mer frequency, TF over GST control) with SPIC. Moreover, the binding signal with ELF4 was 1.21 fold enrichment (6-mer frequency, TF over GST control); with ELK4 it was 1.12 fold enrichment (6-mer frequency, TF over GST control); in the assay with ETV2, 1.14 fold enrichment (6-mer frequency, TF over GST control); in the assay with ELF3, 1.17 fold enrichment (6-mer frequency, TF over GST control); with ETV1, 1.11 fold enrichment (6-mer frequency, TF over GST control).
In the case of ACACAC, the binding signal in the assay with FLI1 was 1.24 fold enrichment (6-mer frequency, TF over GST control); in the assay with ELK1 it was 1.13 fold enrichment (6-mer frequency, TF over GST control); in the assay with GABPA, 1.21 fold enrichment (6-mer frequency, TF over GST control); with ERG, 1.22 fold enrichment (6-mer frequency, TF over GST control); in the assay with ELF1, 1.19 fold enrichment (6-mer frequency, TF over GST control); with EHF it was 1.23 fold enrichment (6-mer frequency, TF over GST control). In addition, the binding signal was 1.14 fold enrichment (6-mer frequency, TF over GST control) with SPI1; 1.19 fold enrichment (6-mer frequency, TF over GST control) with SPIB; 1.12 fold enrichment (6-mer frequency, TF over GST control) in the assay with ELK3; 1.18 fold enrichment (6-mer frequency, TF over GST control) in the assay with FEV; 1.15 fold enrichment (6-mer frequency, TF over GST control) with ETV5; 1.23 fold enrichment (6-mer frequency, TF over GST control) in the assay with SPIC. The binding signal in the assay with ELF4 was 1.21 fold enrichment (6-mer frequency, TF over GST control); in the assay with ELK4 it was 1.21 fold enrichment (6-mer frequency, TF over GST control); with ETV2 it was 1.33 fold enrichment (6-mer frequency, TF over GST control); with ELF3 it was 1.23 fold enrichment (6-mer frequency, TF over GST control); in the assay with ETV1, 1.17 fold enrichment (6-mer frequency, TF over GST control).

These data come from publication PMC7862700, “An all-to-all approach to the identification of sequence-specific readers for epigenetic DNA modifications on cytosine”.
